# Source: PubChem BioAssay AID818 (SRMLSC, 2007)
# The whole screen tested about 140,000 compounds, of which about 2,100 (1.5%) were called active.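 Rule for the calls: active = viability at or under a set limit, the compound median less 4 SD (cut at about 6% in these data); inactive = the rest.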 The list comes from a sample in which actives are over-represented; it also holds similar structures and randomly drawn compounds.
# Test: primary screen for suppressors of beta-catenin knockout HCT116 cell growth, colon tumor, human (AID 818);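 note: 0% = Hyamine 1622 control at 20 µM and 100% = untreated cell control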
# Conditions: CellTiter-Glo, 60 h, at 10 µM, stronger effect = lower value
row,Compound,viability
1,CCOc1ncccc1C(=O)N(CC)CC(=O)Nc1ccc(NC(C)=O)cc1,104% (inactive)
2,COc1ccc(C2NC(=S)NC3=C2CCc2ccccc23)cc1OC (configuration not stated),81.8% (inactive)
3,COc1ccc(C2=NN(C(=O)c3cccnc3)C(c3ccccc3)C2)cc1 (configuration not stated),100% (inactive)
4,C=CCc1cccc2cc(C(=O)OCC)c(=O)oc12,97.7% (inactive)
5,O=C(CSc1nc2ccccc2[nH]1)c1cccs1,78.2% (inactive)
6,CC(C)(C)CC(C)(C)NCC(O)COCCOc1ccc(Br)cc1 (configuration not stated),1.6% (active)
7,CC1CCN(c2ccc(C(=O)NCc3ccc4c(c3)OCO4)cc2[N+](=O)[O-])CC1,94.5% (inactive)
8,N#CC1=C(N)Oc2c(sc3ccccc23)C1c1ccco1 (configuration not stated),3.24% (active)
9,COc1ccc(C)cc1Nc1nc(-c2c(C)[nH]c3ccccc23)cs1,89.8% (inactive)
10,C/C(=N\NC(=O)Cc1ccc(Cl)cc1)c1ccccn1,4.96% (active)
11,COc1ccc(C2CC(c3ccccc3)=NN2C(=O)c2ccc(Cl)c([N+](=O)[O-])c2)cc1 (configuration not stated),10.9% (inactive)
12,Cc1cc(C)nc(NC(=O)c2cccc([N+](=O)[O-])c2)c1,97.8% (inactive)
13,O=C(CCC(=O)c1cccs1)NCc1ccccc1,88.8% (inactive)
14,O=C(Nc1cn(-c2ccccc2)nc1-c1ccccc1)c1ccccc1,82% (inactive)
15,N=c1c2c(-c3ccccc3)c(-c3ccccc3)oc2ncn1Cc1ccco1,59.7% (inactive)
16,S=C(NCc1ccc(Cl)cc1)NC12CC3CC(CC(C3)C1)C2,3.01% (active)
17,CC1=CC(C)(C)Nc2ccc(OC(=O)CN3C(=O)C4CCCCC4C3=O)cc21 (configuration not stated),0.52% (active)
18,CCOc1cc(/C=N/NC(=O)OC)ccc1OCCSc1ccc(Cl)cc1,93.9% (inactive)
19,CN(c1ccccc1)S(=O)(=O)c1ccc(Cl)c(C(=O)NCCc2c[nH]c3ccccc23)c1,78.7% (inactive)
20,CC(=O)c1c(O)cc2n(c1=O)-c1ccc(Cl)cc1C2(C)C,91.5% (inactive)
21,Cc1ccc(Cl)cc1N1CCN(C(=O)c2cccc3c(=O)c(C)c(-c4ccccc4)oc23)CC1,1.34% (active)
22,COc1cc2c(cc1O)[C@H](Cc1ccc(Oc3cc(C[C@@H]4NCCc5cc(OC)c(O)cc54)ccc3O)cc1)NCC2,55% (inactive)
23,COc1ccc(Oc2c(Cl)cnn(-c3ccccc3)c2=O)cc1,5.5% (active)

row,Compound,viability
1,COc1ccc(CCN(C(=O)COc2ccccc2)c2nc(-c3ccccc3)cs2)cc1OC,77.2% (inactive)
2,CC1(C)CC(=O)C/C(=N\NC(=O)c2cccs2)C1,93% (inactive)
3,COc1ccccc1N1CCN(C(=O)CN(Cc2ccc(Cl)cc2)S(C)(=O)=O)CC1,68.4% (inactive)
4,O=C(COc1ccc(/C=N/NC(=O)c2ccc(O)cc2)cc1)Nc1ccc([N+](=O)[O-])cc1,64.3% (inactive)
5,CN1CCN(C(=O)/C(=C\c2cccs2)NC(=O)c2cccs2)CC1,90.3% (inactive)
6,COc1cc(Cl)c(C)cc1NC(=O)COC(=O)c1cc(SC)ccc1Cl,79.6% (inactive)
7,CCn1c(/C=C/c2ccc([N+](=O)[O-])o2)nc2ccccc2c1=O,2.56% (active)
8,CCOC(=O)c1cnc(-n2nc(C)cc2C)nc1-n1nc(C)cc1C,103% (inactive)
9,COc1ccc(/C=C(/NC(=O)c2ccc(C)cc2)c2nc3ccccc3[nH]2)cc1OC,87.3% (inactive)
10,CC(=O)OC(C)C[N+](C)(C)C (configuration not stated),102% (inactive)
11,CCOC(=O)c1cnc(-n2nc(C)cc2C)nc1NNc1cc(C)nc(-c2ccccc2)n1,3.41% (active)
12,O=C(COC(=O)/C=C/c1ccc(S(=O)(=O)N2CCCCCC2)cc1)NCc1ccccc1Cl,106% (inactive)
13,CCOC(=O)C1=C(c2ccc(OC)cc2)C(=O)c2ccccc2C1=O,1.16% (active)
14,COc1cc(/C=C2\SC(=S)N(Nc3ncc(C(F)(F)F)cc3Cl)C2=O)cc(OC)c1OC,109% (inactive)
15,COc1ccc(CN2CN(C(C)C)CSC2=S)cc1,5.75% (active)
16,COc1cccc2cc(C(=O)N3CCN(C(=O)c4ccccc4)CC3)c(=O)oc12,100% (inactive)
17,CCC1(C(=O)c2ccccc2)C(c2cccc([N+](=O)[O-])c2)C1(C(=O)OC)C(=O)OC (configuration not stated),82.6% (inactive)
18,NS(=O)(=O)c1ccc(N=Cc2ccc(Br)s2)cc1,101% (inactive)
19,O=C1CCCC2=C1C(c1ccccc1)n1c(s/c(=C/c3cccc(F)c3)c1=O)=N2 (configuration not stated),83.9% (inactive)
20,Cc1ccc(CCCOC(=O)C[N+]2(C)CCCC2)cc1,97% (inactive)
21,CCCCN1C(=O)c2ccc(C(=O)Nc3ccc(S(=O)(=O)N(C)C)cc3)cc2C1=O,93.3% (inactive)
22,O=C(c1cccc2ccccc12)N1CCN(c2ccccc2F)CC1,83.3% (inactive)
23,O=C(Cc1cccc2ccccc12)NCCC1=CCCCC1,85.5% (inactive)

row,Compound,viability
1,C/C(=N\Nc1ccc([N+](=O)[O-])cc1)c1ccc(-n2nncc2C(C)(C)C)cc1,97.1% (inactive)
2,COc1ccccc1OCc1ccc(C(=O)N2CCN(C)CC2)o1,101% (inactive)
3,Cc1nc2ccccc2cc1O,92.2% (inactive)
4,COc1ccc(CCNc2cc(C)nc3c(-c4ccc(Cl)cc4)c(C)nn23)cc1OC,74.8% (inactive)
5,CCCCOc1ccc(C(=O)NCc2ccncc2)cc1,70.7% (inactive)
6,CC(C[N+](C)(C)C)OC(N)=O (configuration not stated),1.28% (active)
7,Cc1cc(NC(=O)CCC(=O)N(c2ccccc2)C(C(=O)NC2CCCC2)c2ccncc2)no1 (configuration not stated),80% (inactive)
8,Oc1c(Cl)cc(Cl)c(Cl)c1Cc1c(O)c(Cl)cc(Cl)c1Cl,4.83% (active)
9,COCCCNC(=S)NC(=O)c1ccc([N+](=O)[O-])cc1,95.7% (inactive)
10,CSc1nc(C)cc(SC(C(C)=O)C(=O)Nc2ccccc2)n1 (configuration not stated),88.4% (inactive)
11,C/C(CCC(=O)OC[C@H]1O[C@H](C#Cc2ccccc2)C=C[C@@H]1Oc1ccc(C)cc1)=N\OC[C@@H](O)[C@H]1O[C@@H]2OC(C)(C)O[C@@H]2[C@H]1O,86.2% (inactive)
12,CSc1ccc(/C=N/NC(=O)c2cccc(Cl)c2)cc1,84.1% (inactive)
13,CCOc1ccc(NC(=S)N2CCC(N(C)CC3CCCO3)CC2)cc1 (configuration not stated),96.9% (inactive)
14,COc1cc2c(cc1OC)C(Nc1ccc(S(N)(=O)=O)cc1)=NC(C)(C)C2,101% (inactive)
15,CN(C)S(=O)(=O)c1cccc(NC(=S)N/N=C/C(=O)c2ccccc2)c1,6.06% (active)
16,Cc1ccc(C(=O)N/C(=C/c2cccnc2)C(=O)O)cc1,87.7% (inactive)
17,O=S(=O)(NCC1CCCO1)c1cnc(Cl)c(Cl)c1 (configuration not stated),69.3% (inactive)
18,COC(C(=O)Nc1ccc(C(C)=O)cc1)c1ccccc1 (configuration not stated),85.5% (inactive)
19,CCN(CC)c1ccc(/C=N/Nc2nc(C)cc(=O)[nH]2)cc1,76.5% (inactive)
20,CC(=O)N1CC(C)c2scc(C)[n+]2-c2ccccc21 (configuration not stated),91.2% (inactive)
21,N#C/C(=C\C1=C(N2CCOCC2)C(=C\c2ccccc2)/CC1)C(=O)Nc1ccccc1F,65.8% (inactive)
22,C/C(=N\NC(=O)c1cc2c(s1)CCC(C)C2)c1cccnc1 (configuration not stated),66.6% (inactive)
23,Cc1ccc(C(CC(=O)O)Nc2nc(N3CCCCC3)nc(N3CCCCC3)n2)cc1 (configuration not stated),97.6% (inactive)

row,Compound,viability
1,COc1ccc(NC(C(=O)Nc2cccc(C(C)=O)c2)c2ccccc2)cc1 (configuration not stated),84.6% (inactive)
2,Cc1nn(-c2ccccc2)c(-n2cccc2)c1C(=O)O,95.6% (inactive)
3,Cc1nc2c(C(=O)NCc3cccs3)cnn2c(C)c1Cc1ccc(F)cc1,83.5% (inactive)
4,Fc1ccc2[nH]c3c(N4CCSCC4)ncnc3c2c1,5.04% (active)
5,O=C(NNc1ccccc1Cl)C(O)(c1cccc(C(F)(F)F)c1)c1cccc(C(F)(F)F)c1,3.21% (active)
6,CCCC(NC(=O)c1ccco1)c1nc2ccccc2[nH]1 (configuration not stated),101% (inactive)
7,CCn1ncc(CNC(=O)C2(C)CC2(Br)Br)c1C (configuration not stated),94.3% (inactive)
8,O=[N+]([O-])c1ccc(C=Nc2ccc(Cl)cc2Cl)s1,3.51% (active)
9,Cc1cc(Nc2ccccc2)nc(N)n1,93.5% (inactive)
10,COC(=O)Cn1c(=NC(=O)c2cc(OC)c(OC)c(OC)c2)sc2cc(OC)ccc21,81.5% (inactive)
11,N#Cc1cccc(NC(=O)COC(=O)c2ccccc2C(=O)c2ccc(Cl)c([N+](=O)[O-])c2)c1,3.2% (active)
12,O=C(CSC(=S)N1CCOCC1)c1ccccc1,98.3% (inactive)
13,CCC(C)NCCOCCOc1ccc(Br)cc1C (configuration not stated),70.2% (inactive)
14,NS(=O)(=O)c1cc(C(=O)NCCOc2ccccc2)c(Cl)cc1Cl,78.4% (inactive)
15,CCCC(NS(=O)(=O)c1ccc(OC)cc1)C(=O)O (configuration not stated),92.4% (inactive)
16,O=C(/C=C/c1ccccc1)c1ccoc1,10.1% (inactive)
17,COc1ccccc1N=Cc1c(O)c2ccccc2oc1=O,84.7% (inactive)
18,Cc1c(Cl)cccc1NC(=O)Nc1ccc(C(=O)N2CCCC2)cc1,70.1% (inactive)
19,COc1ccc(C(=O)Nc2c(Cl)cc(Cl)cc2C(=O)N2CCC(C)CC2)cc1,77.2% (inactive)
20,Cc1[nH]n(-c2ccccc2)c(=O)c1/C=N/NC(=O)c1ccoc1C,3.98% (active)
21,O=C(NCc1ccc(Cl)c(Cl)c1)c1cccnc1,92.2% (inactive)
22,CC(=O)Nc1ccc(SCC(=O)Nc2ccccc2Oc2ccccc2)cc1,86.2% (inactive)
23,CCOC(=O)c1cnc(-c2ccccc2)nc1Oc1ccc(C)cc1,89.3% (inactive)
